This passage reports kinase activity remaining results from the supplement of paper PMC6378613.

Compound in this assay: Cc1ccc(-c2ccc3c(ccc4sc5c(c43)NC[C@@H](C)NC5=O)n2)cn1
As to the kind of experiment: kinase activity remaining relative to vehicle control; higher = less inhibition. As to the method: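 In vitro radiometric kinase profiling of the MK2 inhibitor PF-3644022 at 0.1, 1 and 10 µM against a panel of kinases (MRC International Centre for Kinase Profiling, Dundee). Read-out is % kinase activity remaining relative to the vehicle control, mean of n=2.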

Sequence of UniProt Q9H0K1 (Q9H0K1 whole entry, looked up): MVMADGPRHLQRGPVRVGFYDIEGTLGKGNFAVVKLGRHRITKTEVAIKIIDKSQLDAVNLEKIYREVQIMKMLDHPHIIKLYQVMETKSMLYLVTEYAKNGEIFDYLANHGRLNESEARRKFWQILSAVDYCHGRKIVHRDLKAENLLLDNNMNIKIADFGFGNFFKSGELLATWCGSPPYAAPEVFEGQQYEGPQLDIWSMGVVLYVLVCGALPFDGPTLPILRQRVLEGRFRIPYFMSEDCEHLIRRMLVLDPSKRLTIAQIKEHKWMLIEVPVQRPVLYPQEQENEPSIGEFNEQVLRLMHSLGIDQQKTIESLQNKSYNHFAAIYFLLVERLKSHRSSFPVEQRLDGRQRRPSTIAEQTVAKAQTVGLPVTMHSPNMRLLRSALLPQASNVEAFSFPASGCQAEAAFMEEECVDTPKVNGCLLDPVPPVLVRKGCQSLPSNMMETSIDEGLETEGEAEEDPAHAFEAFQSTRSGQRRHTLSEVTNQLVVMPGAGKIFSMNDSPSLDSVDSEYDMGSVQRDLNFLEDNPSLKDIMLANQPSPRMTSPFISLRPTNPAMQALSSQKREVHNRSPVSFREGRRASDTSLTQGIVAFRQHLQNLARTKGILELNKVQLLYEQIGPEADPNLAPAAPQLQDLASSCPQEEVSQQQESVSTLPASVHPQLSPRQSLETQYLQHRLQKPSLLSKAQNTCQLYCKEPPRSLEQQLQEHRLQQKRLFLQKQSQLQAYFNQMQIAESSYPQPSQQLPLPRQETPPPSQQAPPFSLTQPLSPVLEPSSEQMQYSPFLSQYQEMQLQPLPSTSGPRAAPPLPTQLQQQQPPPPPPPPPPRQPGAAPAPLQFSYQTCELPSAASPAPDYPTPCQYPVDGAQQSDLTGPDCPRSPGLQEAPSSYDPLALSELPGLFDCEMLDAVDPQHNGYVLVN
Sequence of UniProt O96017 (O96017 whole entry, looked up): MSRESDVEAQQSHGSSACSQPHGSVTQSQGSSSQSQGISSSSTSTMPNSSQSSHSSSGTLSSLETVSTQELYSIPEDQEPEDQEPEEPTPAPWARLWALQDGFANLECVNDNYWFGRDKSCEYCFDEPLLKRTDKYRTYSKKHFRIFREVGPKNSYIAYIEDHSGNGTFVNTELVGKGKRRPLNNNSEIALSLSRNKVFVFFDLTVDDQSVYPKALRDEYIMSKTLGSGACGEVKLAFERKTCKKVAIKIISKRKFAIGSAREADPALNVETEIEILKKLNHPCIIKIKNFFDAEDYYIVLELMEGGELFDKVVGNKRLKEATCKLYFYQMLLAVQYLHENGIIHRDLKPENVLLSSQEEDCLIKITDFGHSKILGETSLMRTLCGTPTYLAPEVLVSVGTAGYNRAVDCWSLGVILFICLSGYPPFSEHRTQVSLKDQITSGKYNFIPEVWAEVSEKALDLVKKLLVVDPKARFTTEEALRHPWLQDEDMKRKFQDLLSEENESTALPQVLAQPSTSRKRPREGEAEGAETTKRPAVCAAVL
Sequence of UniProt P12931 (P12931 whole entry, looked up): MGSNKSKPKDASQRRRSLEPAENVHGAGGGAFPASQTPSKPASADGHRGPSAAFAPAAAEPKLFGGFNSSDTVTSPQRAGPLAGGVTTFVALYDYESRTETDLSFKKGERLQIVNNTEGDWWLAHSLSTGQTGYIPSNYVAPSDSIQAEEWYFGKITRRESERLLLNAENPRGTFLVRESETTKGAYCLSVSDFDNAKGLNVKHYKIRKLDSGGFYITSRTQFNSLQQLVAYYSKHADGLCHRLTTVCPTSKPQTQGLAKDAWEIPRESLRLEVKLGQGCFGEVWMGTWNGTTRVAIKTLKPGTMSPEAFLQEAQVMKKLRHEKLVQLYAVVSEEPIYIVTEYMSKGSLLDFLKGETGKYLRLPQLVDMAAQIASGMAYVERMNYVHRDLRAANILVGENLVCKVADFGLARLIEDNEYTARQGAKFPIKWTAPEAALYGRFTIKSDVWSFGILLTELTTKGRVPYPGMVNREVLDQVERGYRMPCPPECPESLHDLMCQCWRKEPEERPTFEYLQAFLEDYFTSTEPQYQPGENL
Sequence of UniProt Q15831 (Q15831 whole entry, looked up): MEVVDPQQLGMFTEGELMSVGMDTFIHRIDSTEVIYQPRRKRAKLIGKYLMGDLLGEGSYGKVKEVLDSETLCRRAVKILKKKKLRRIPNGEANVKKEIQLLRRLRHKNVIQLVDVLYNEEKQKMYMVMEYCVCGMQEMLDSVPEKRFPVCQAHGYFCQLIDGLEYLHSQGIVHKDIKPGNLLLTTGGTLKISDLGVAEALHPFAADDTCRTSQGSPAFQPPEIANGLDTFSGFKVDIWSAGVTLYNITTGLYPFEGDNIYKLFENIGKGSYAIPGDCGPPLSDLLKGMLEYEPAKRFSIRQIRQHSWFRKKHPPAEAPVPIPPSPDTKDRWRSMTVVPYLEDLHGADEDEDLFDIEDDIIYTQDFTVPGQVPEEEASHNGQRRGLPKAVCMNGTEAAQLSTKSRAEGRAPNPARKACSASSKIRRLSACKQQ
Sequence of UniProt Q7KZI7 (Q7KZI7 whole entry, looked up): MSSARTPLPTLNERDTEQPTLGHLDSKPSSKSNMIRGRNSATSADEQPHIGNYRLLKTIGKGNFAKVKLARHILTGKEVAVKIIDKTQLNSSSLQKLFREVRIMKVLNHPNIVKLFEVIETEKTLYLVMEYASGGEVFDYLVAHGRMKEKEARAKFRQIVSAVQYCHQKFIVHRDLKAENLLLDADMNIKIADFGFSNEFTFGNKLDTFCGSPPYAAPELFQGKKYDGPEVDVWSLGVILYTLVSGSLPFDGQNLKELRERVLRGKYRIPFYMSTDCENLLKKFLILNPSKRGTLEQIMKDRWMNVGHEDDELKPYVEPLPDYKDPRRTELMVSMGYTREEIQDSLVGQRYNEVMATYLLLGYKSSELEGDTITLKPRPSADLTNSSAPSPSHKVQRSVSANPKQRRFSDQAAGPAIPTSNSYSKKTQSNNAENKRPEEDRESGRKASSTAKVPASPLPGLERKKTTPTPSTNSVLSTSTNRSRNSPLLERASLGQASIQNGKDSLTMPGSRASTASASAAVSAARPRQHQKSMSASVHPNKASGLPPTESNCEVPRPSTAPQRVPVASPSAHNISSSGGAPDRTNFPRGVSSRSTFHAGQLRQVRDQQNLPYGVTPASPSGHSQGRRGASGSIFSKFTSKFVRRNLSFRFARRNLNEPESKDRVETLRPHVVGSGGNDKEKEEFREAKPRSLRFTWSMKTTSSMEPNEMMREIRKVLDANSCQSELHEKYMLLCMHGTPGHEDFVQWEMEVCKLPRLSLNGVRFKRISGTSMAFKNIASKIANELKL
Sequence of UniProt Q02763 (Q02763 whole entry, looked up): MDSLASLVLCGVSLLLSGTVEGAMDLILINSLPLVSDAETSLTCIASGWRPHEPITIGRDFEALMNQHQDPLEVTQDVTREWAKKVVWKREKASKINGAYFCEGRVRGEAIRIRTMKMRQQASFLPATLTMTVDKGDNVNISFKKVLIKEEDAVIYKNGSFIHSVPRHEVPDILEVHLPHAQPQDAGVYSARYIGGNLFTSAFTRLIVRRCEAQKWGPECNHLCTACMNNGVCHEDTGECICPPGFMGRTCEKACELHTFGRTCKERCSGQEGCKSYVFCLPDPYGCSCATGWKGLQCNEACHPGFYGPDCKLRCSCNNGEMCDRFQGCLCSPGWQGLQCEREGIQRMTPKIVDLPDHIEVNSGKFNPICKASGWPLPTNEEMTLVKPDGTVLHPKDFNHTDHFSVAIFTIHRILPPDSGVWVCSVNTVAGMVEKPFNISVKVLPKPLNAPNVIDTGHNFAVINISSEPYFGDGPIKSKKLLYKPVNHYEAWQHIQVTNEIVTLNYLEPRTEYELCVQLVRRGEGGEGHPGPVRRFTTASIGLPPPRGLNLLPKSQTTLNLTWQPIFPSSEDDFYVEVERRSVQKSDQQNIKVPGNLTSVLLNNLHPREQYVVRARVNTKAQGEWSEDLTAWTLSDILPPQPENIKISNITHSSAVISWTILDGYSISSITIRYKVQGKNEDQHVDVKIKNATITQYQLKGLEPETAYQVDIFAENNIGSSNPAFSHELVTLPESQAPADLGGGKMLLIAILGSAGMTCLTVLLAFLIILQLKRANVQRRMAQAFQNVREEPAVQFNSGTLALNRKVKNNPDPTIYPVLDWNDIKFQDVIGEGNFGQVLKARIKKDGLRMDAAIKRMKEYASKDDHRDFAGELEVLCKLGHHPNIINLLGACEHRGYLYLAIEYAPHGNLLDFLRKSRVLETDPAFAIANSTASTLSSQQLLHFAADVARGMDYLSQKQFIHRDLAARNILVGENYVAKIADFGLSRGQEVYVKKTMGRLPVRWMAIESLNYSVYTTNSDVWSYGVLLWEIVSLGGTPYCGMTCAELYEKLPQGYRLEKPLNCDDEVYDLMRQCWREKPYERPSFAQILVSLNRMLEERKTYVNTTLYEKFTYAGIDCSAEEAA
Sequence of UniProt Q92630 (Q92630 whole entry, looked up): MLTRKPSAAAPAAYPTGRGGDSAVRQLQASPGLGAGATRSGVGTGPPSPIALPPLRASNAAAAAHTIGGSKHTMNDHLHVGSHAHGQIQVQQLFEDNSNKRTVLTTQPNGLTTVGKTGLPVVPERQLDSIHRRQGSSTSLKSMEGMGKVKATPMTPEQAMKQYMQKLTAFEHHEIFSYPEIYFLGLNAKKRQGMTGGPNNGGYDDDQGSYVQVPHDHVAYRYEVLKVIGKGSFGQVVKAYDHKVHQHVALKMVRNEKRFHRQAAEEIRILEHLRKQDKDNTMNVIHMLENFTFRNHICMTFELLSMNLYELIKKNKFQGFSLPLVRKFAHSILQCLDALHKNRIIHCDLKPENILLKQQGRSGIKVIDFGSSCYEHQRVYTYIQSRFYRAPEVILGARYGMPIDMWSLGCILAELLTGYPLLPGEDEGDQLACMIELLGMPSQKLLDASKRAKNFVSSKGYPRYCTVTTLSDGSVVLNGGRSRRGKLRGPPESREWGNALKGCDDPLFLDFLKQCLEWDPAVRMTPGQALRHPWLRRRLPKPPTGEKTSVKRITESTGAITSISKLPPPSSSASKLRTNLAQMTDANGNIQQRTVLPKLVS

For the target EPH-B4, the kinase activity remaining is, setting by setting: (inhibitor concentration 0.1 µM) 110%; (inhibitor concentration 1 µM) 106%; (inhibitor concentration 10 µM) 99%.
Regarding TIE2 (UniProt Q02763), the kinase activity remaining reads like this: (inhibitor concentration 0.1 µM) 105%; (inhibitor concentration 1 µM) 86%; (inhibitor concentration 10 µM) 88%.
Taken in the same sequence, the figures for p38 alpha MAPK were 94%, 94% and 83%.
For the target CHK2 (UniProt O96017), the kinase activity remaining (inhibitor concentration 0.1 µM) came to 112%, the kinase activity remaining (inhibitor concentration 1 µM) came to 51% and the kinase activity remaining (inhibitor concentration 10 µM) was 9%.
Taken in the same sequence, the figures for MKK1 were 101%, 97% and 69%.
Taken in the same sequence, the figures for CK1 delta were 96%, 96% and 92%.
Taken in the same sequence, the figures for TAO1 were 109%, 98% and 70%.
For the target DYRK2 (UniProt Q92630), the kinase activity remaining turned out to be 101% (inhibitor concentration 0.1 µM), 105% (inhibitor concentration 1 µM) and 52% (inhibitor concentration 10 µM).
Taken in the same sequence, the figures for SIK2 (UniProt Q9H0K1) were 99%, 86% and 77%.
With PKC alpha, the kinase activity remaining is, setting by setting: (inhibitor concentration 0.1 µM) 101%; (inhibitor concentration 1 µM) 113%; (inhibitor concentration 10 µM) 90%.
Regarding IKK beta, the kinase activity remaining (inhibitor concentration 0.1 µM) stood at 115%, the kinase activity remaining (inhibitor concentration 1 µM) was determined as 109% and the kinase activity remaining (inhibitor concentration 10 µM) was 101%.
Taken in the same sequence, the figures for LKB1 (UniProt Q15831) were 118%, 103% and 97%.
For the target MARK2 (UniProt Q7KZI7), the kinase activity remaining is, setting by setting: (inhibitor concentration 0.1 µM) 116%; (inhibitor concentration 1 µM) 113%; (inhibitor concentration 10 µM) 95%.
Taken in the same sequence, the figures for Src (UniProt P12931) were 110%, 116% and 100%.
